Bioassay records: PubChem BioAssay, Sanford-Burnham Center for Chemical Genomics
These entries were drawn from the full list.
TNAP inh pNP – human TNAP enzyme inhibitors, primary screen, biochemical, colorimetric, p-nitrophenol readout | AID 615, 2007 | 21,000 tested, under 10 active | Alkaline phosphatase, tissue-nonspecific isozyme (Homo sapiens), P05186 | purified TNAP, pNPP hydrolysis, absorbance 405 nm | inhibition, % at 20 µM
Target sequence (P05186 whole entry, looked up): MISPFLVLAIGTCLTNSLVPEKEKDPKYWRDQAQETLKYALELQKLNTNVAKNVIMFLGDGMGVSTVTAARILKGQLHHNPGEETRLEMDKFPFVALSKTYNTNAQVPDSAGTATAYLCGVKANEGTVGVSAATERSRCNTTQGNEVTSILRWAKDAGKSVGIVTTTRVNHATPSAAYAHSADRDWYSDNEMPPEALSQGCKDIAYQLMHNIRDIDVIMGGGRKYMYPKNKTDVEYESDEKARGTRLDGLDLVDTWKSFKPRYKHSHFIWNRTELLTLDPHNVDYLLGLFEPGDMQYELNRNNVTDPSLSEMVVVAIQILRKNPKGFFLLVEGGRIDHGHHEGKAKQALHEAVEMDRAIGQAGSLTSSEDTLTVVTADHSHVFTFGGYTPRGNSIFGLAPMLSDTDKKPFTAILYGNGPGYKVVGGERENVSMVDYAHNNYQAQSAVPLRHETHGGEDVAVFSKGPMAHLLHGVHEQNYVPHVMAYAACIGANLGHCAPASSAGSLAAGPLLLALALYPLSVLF
TNAP inh Pi – human TNAP enzyme inhibitors, primary screen, biochemical, colorimetric, phosphate release readout; Alkaline phosphatase, tissue-nonspecific isozyme (Homo sapiens), P05186; purified TNAP, pNPP, malachite green phosphate absorbance; inhibition, % at 20 µM; 21,000 tested, under 10 active; AID 614, 2007
Each line names hits and unclear results; the compound was inactive in the other large screens.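 The calls were made as follows: active = inhibition above 50% at the 20 µM single-dose screen; inactive = the rest.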

O=C1COc2ccc(C(=O)c3ccccc3)cc2CN1	none
Cc1ccc(-c2nnn(CC(=O)Nc3ccccc3-c3ccccc3)n2)c(-n2cnnn2)c1	none
O=C(CCN1CCN(Cc2ccccc2)CC1)Nc1cccc(Cl)c1	none
Cc1onc(COc2ccccc2O)c1Br	none
Cc1cc(O)c(-c2n[nH]c3c2C(c2cccc(O)c2)N(Cc2cccnc2)C3=O)cc1Cl (configuration not stated)	none
CCOC(=O)c1c(=O)n(O)c2ccc(C)cc2[n+]1[O-]	none
CCOC(=O)N1CCN(c2ncnc3c2oc2nc(CC(C)C)c4c(c23)CCC4)CC1	none
CCCC(=O)N1CCN(c2nc(CC(C)C)c3c(c2C#N)CCC3)CC1	none
Cn1cc(Cl)nc1C(O)c1ccccc1 (configuration not stated)	none
CC(C)(C)NC1=CC(=O)OC12CCCCC2	none
COCC(C)n1c(C)cc(C(=O)COC(=O)c2ccc3ncsc3c2)c1C (configuration not stated)	none
Cc1cc(C)n(C(=O)c2ccc(S(=O)(=O)NCC3CCCO3)cc2)n1 (configuration not stated)	none
COc1cccc(OC)c1OCC(C)CNCC1CCCO1 (configuration not stated)	none
COc1ccc(Cl)cc1N(CC(=O)Nc1ccccc1SC)S(C)(=O)=O	none
CCc1ccccc1NC(=O)Cn1nnc(-c2cccnc2)n1	none
COc1cccc(C(=O)OCc2ccccc2C#N)c1O	none
Cc1cccc(C)c1NC(=O)CSCC(=O)c1ccc(O)c(O)c1	none
COC(=O)c1ccccc1NC(=O)C1CCN(C(=O)c2cc(OC)c(OC)c(OC)c2)CC1	none
COc1ccc(S(=O)(=O)N2CCC(C(=O)N3CCCCCC3)CC2)cc1	none
Cc1cc(C)cc(N(CC(=O)NCc2cccnc2)S(C)(=O)=O)c1	none
O=C(CN1C(=O)c2ccccc2S1(=O)=O)N1CCc2ccccc2C1	none
COc1cccc(C2/C(=C(\O)c3c(C)nc4c(C)cccn34)C(=O)C(=O)N2CCCN(C)C)c1 (configuration not stated)	none
Cc1ccc(C(=O)c2cc(C)sc2NC(=O)CN2CCN(C(=O)c3ccco3)CC2)cc1	none
CN(C)CCCN1C(=O)C(=O)/C(=C(/O)c2ccc(S(=O)(=O)N(C)C)cc2)C1c1ccncc1 (configuration not stated)	none
COc1ccc2c3c(cccc13)NN=C2C	none
Cc1cc(C)nc(N2CCCC(C(=O)NC(C)CCc3ccco3)C2)n1 (configuration not stated)	none
CCn1c(SCC(=O)Nc2ccc(S(N)(=O)=O)cc2)nnc1-c1cccc(OC)c1	none
CCn1c2ccccc2c2nnc(SCCCn3c(=O)[nH]c4ccccc43)nc21	none
CC(C)(C)NC(=O)CN(Cc1cccnc1)C(=O)c1csnn1	none
CCOC(=O)C1=C(N)N2C(=O)CSC2=C(C(=O)OC)C1	none
O=C(NCCCN1CCOCC1)C(C(=O)c1ccccc1)n1ccccc1=O (configuration not stated)	none
O=C(c1cccc(-n2cnnn2)c1)N1CCOCC1	none
